Source: PubChem (National Center for Advancing Translational Sciences (NCATS))
FUS yeast rescue – rescues growth of FUS-expressing yeast; S. cerevisiae FUS-expressing, growth rescue, OD600, 24 h; Potency, µM (series often up to 76.6 µM), usual class: activators; actives 0.24% (n = 390,000); AID 1347120; also: nearly all actives have a fitted effect of over 55% in size
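Toxicity suppression screen in FUS-yeast. Cells induced with 2% galactose, starting OD 0.005, treated 24hr at 30C with compounds at multiple final concentrations; growth by OD600.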
Mm-Cpn inhibitor – blocks the Methanococcus maripaludis chaperonin Mm-Cpn; purified Mm-Cpn ATPase, ADP Transcreener TR-FRET; Potency, µM (series often up to 76.9 µM), usual class: inhibitors; actives 0.031% (n = 330,000); also: nearly all actives have a fitted effect of over 80% in size
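Measured: ADP formation by purified Mm-CPN. Conditions: 25 nM protein, 10 uM ATP, Tris pH 7.4 with Mg2+, K+ and DTT, 37°C for 30 min. Detection: Transcreener HTRF after 30 min at room temperature.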
aSyn yeast inh – alpha-synuclein toxicity inhibition in yeast; actives 0.14% (n = 370,000); Yeast expressing alpha-synuclein, growth rescue, BacTiter-Glo, 24 h; AID 652106; Potency, µM (doses to about 46.1 µM), most hits filed as activators; also: nearly all actives have a fitted effect of over 65% in size
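Rescue of yeast growth: cells expressing toxic alpha-synuclein, induced in galactose at OD600 0.02, incubated with compound 24 h at 30 C. ATP luminescence quantified growth; inhibitors of toxicity appear as activators.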
Abeta rescue – restores growth of yeast expressing A-beta42 peptide; AID 1347071; yeast expressing A-beta42, growth rescue, OD600, 48 h; response scale: 0% DMSO, 100% iron-clioquinol control; actives 0.063% (n = 410,000); Potency, µM (titrated, usually from 46.1 µM), actives largely listed as activators; also: nearly all actives have a fitted effect of over 55% in size
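Yeast A-beta toxicity model in growth medium with pinned compounds, 48 h at 30 C; growth read as absorbance at 600 nm. Normalized to FeCl3/clioquinol equimolar mix (positive) and DMSO (negative).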
TDP43 rescue – inhibitors of TDP-43 toxicity in yeast; AID 652104; actives 1.8% (n = 410,000); Potency, µM (top dose mostly 46.1 µM), usual class: activators; TDP-43 expressing yeast growth rescue, BacTiter-Glo, 24 h; also: nearly all actives have a fitted effect of over 50% in size
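Yeast cells expressing TDP-43 under galactose induction are exposed to compounds for 24 hr at 30 deg C. BacTiter-Glo luminescence measures growth, so protective compounds score as activators.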
CCT modulator – modulators of cytosolic chaperonin (CCT/TRiC) activity; purified chaperonin ATPase assay, HTRF ADP detection, 30 min; activity change, % (test concentration not listed), hits read low; actives 0.3% (n = 360,000); AID 651819; in the data active = activity change below about -30%
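TRiC (40 or 20 nM final, by batch activity) in 30 mM Tris pH 7.4, 100 mM KCl, 5 mM MgCl2, 1 mM DTT was treated with compound at 76 uM single dose, then 10 uM ATP, 30 min at 37 °C. ADP was read by HTRF Transcreener.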
Hits are given with their value; 0 = inactive; ? = inconclusive; - = no result given; [ ] = dose if it differs, or a comment. Rows were chosen to be rich in hits. Some 2.3% of all compounds tested hit in one or more screens of this group. Unless noted, calls follow the shape of the dose curve; as a rule, active = well fitted curve in the direction sought with a large enough effect; inconclusive = small, poorly fitted or top-dose-only effect, or another doubt; inactive = no such curve, though single readings can be large; an effect the other way counts as inactive or inconclusive.

SMILES | FUS yeast rescue | Mm-Cpn inhibitor | aSyn yeast inh | Abeta rescue | TDP43 rescue | CCT modulator
CC(CNC(=O)CN1C(=O)COc2ccc(S(=O)(=O)N3CCCCCC3)cc21)c1ccccc1 (stereo not given) | 0 | - | - | 0 | 0 | -
CC(C)CN(CC(C)C)c1ccc(/C=C/c2nc3ccccc3s2)cc1 | - | - | 0 | - | - | -
COC(=O)c1ccc(OCC2c3cc(OC)c(OC)cc3CCN2C(=O)c2ccc(OC)cc2)cc1 (stereo not given) | ? | - | 0 | 0 | 35µM | -
Cc1cccc(CS(=O)(=O)c2ncc(Cl)c(C(=O)NCc3ccccc3)n2)c1 | 0 | 0 | 0 | 0 | 7.9µM | 0
O=S1(=O)N[C@H](Cc2ccccc2)COc2cc(N3CCCC3)ccc21 | 0 | - | - | - | - | -
O=C(Nc1ncc2c(n1)-c1ccccc1CC2)c1ccc(F)cc1 | 0 | 0 | 0 | 0 | 10µM | 0
O=C(Nc1ccnn1C1CCN(CC2CC=CCC2)CC1)c1ccccc1 (stereo not given) | 0 | 0 | 0 | 0 | 0 | -53.8
O=C(CP(=O)(c1ccccc1)c1ccccc1)Nn1cnnc1 | 0 | 0 | 0 | 0 | 0 | -53
CCOC(=O)c1ccc(CN(Cc2ccccc2)S(=O)(=O)c2cccc([N+](=O)[O-])c2)cc1 | 0 | 0 | 0 | 0 | 0 | -33
Cc1ccc(-c2cc(NC(=O)CSc3n[nH]c(N)n3)n(-c3ccccc3)n2)cc1 | 0 | 0 | 0 | 0 | 0 | 0
O=C(Nc1ccc(F)c(Cl)c1)C1Cc2c(-c3ccc(Cl)cc3)ccnc2O1 (stereo not given) | ? | - | ? | 0 | 35.5µM | 0
COc1ccccc1/C=C/c1nc2ccccc2s1 | - | - | 0 | - | - | -
COc1cccc(NC(=S)NC(=O)c2cncc(Br)c2)c1 | 0 | - | 0 | ? | 13µM | 0
O=C(Nc1ccc2c(c1)OCCO2)C(c1ccncc1)n1c(=O)c(-c2cc3ccccc3[nH]2)nc2ccccc21 (stereo not given) | 0 | - | 0 | 0 | 28µM | -
Cc1cc(C)c(C#N)c(Nc2ccccc2C)n1 | 0 | 0 | 0 | 0 | ? | 0
CC(=O)c1sc2nc(-c3cccs3)ccc2c1N | 0 | 0 | 0 | 0 | 10µM | 0
CC(OC(=O)c1ccccc1OCC(=O)Nc1ccc(Br)cc1)C(=O)NC1CCCC1 (stereo not given) | - | - | 0 | - | - | -
O=C(CSc1nccn1-c1ccc(Cl)cc1)Nc1ccc(Cl)c(Cl)c1 | 0 | - | - | 0 | 0 | -
CC(C)N(C(=O)[C@H]1CC(CC(=O)NCC23CC4CC(CC(C4)C2)C3)C(=O)N2CCc3c([nH]c4ccccc34)[C@]12C)C(C)C (stereo not given in full) | 0 | 0 | ? | 0 | 22µM | 0
CCOc1ccccc1-c1nc(C(N)=O)c2[nH]c(=O)n(-c3cccc(C)c3)c2n1 | ? | 0 | 0 | 0 | 0 | 0
Cc1cc(C)c(NC(=O)COC(=O)C2CCC2)c(Cl)c1 | 0 | 0 | 0 | 0 | 0 | 0
CC(C)=N/N=C1/NC(=O)C(c2ccc(Cl)cc2)S1 (stereo not given) | - | - | 0 | ? | 20µM | 0
CCc1cc(C(=O)N2CCN(S(=O)(=O)c3ccccc3F)CC2)sc1C | 0 | 0 | 0 | 0 | 22µM | 0
COC(=O)Cn1c(=O)c2c(nc3n2CCN3c2ccc(F)cc2)n(C)c1=O | 0 | - | - | 0 | 0 | -
COc1ccc(-c2nc3sc(CCNC(=O)c4ccc(Br)o4)c(C)n3n2)cc1 | ? | - | - | 0 | 11µM | -
SMILES | FUS yeast rescue | Mm-Cpn inhibitor | aSyn yeast inh | Abeta rescue | TDP43 rescue | CCT modulator
Cc1cc(C)nc(NC(=O)/C=C/c2ccc(Cl)cc2Cl)c1 | - | 0 | 0 | 0 | 7.1µM | 0
Cc1onc(-c2ccccc2Cl)c1C(=O)Oc1ccc(Br)cc1 | 0 | - | - | 0 | 0 | -
C=CCNC1=C(Cl)C(=O)N(c2cccc(Cl)c2Cl)C1=O | 0 | 0 | 0 | 0[9.22 µM] | 16µM | 0
COc1ccc(-n2c(SCC(=O)Nc3ccc4cn[nH]c4c3)nnc2-c2ccccc2)cc1 | 0 | - | - | - | - | -
CC(=O)Oc1ccc(Cn2c(C)c(C(=O)N(C)Cc3ccc(F)cc3)sc2=O)cc1 | 0 | - | 0 | 0 | 0 | 0
O=C1c2ccccc2C(=O)N1CCc1ccccc1 | 0 | - | 0 | 0 | 11µM | 0
COC(=O)c1sc2ccc(C)cc2c1C(=O)OC | 0 | - | 0 | 0 | 0 | 0
